Shown are actives, neighbours in structure and some others; about 0.33% of the full set was active somewhere.
FXIIa single = human FXIIa protease inhibitors, primary screen, biochemical, single well; Coagulation factor XII (Homo sapiens), P00748; purified human FXIIa, AMC substrate fluorescence, 2 h; inhibition, % at 10 µM; 33,000 compounds, 0.2% hits; AID 701, 2007; in the data active means inhibition above about 30%;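 further: 0% = enzyme with vehicle only and 100% = no enzyme blank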
FXIa single inh = human FXIa protease inhibitors, primary screen, biochemical, single compound per well; inhibition, % at 10 µM; purified human FXIa, fluorogenic AMC substrate cleavage; Coagulation factor XI (Homo sapiens), P03951; AID 687, 2007; 33,000 compounds, 0.3% hits;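 active means inhibition above 40% in the primary screen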;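 further: 0% = enzyme without compound and 100% = blank wells lacking enzyme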
Starred values were filed as active, the others as inactive.

SMILES	FXIIa single	FXIa single inh
O=c1c(-c2cc3ccccc3o2)[n+]([O-])c2ccccc2n1OCc1ccccn1	-11	40*
Cc1ccc(C(=O)NC(Cc2c[nH]c3ccccc23)C(=O)O)cc1 (centres undefined)	10	7
O=C(NCCc1ccccc1)C(NS(=O)(=O)c1cccc2nsnc12)c1ccccc1 (centres undefined)	2	3
CC(C)CNS(=O)(=O)c1ccc2c(c1)OCCO2	6	10
Cc1cc(C(=O)N2CCN(Cc3ccccc3)CC2)on1	4	-3
CCN(CC)C(=O)C(Sc1ccccc1)c1ccccc1 (centres undefined)	7	0
CN(c1ccc(C(=O)Nc2ccccc2C(=O)N2CCOCC2)cc1)S(C)(=O)=O	4	-5
CCOc1cc(S(=O)(=O)N(Cc2ccccc2)Cc2ccccc2)c(OCC)cc1-n1cnnn1	2	45*
CC(=O)c1ccc(OC(=O)c2ccc(Br)o2)cc1	50*	13
Cc1ccc2c(c1)-c1c(ssc1=S)C(C)(C)N2C(=O)c1ccco1	8	7
CCOc1cc(S(=O)(=O)NCc2ccccc2)c(OCC)cc1-n1cnnn1	5	-2
CCn1c(SCC(=O)c2[nH]c(C)c(C(C)=O)c2C)nnc1-c1ccccc1	-10	41*
Cc1ccc(S(=O)(=O)/N=C(\CCl)N2CCOCC2)cc1	6	5
COc1ccccc1-n1cnnc1SCC(=O)Nc1nc(C)c(Cl)cc1Cl	5	43*
CCOC(=O)Cn1c(=O)c2c(nc(Br)n2Cc2ccccc2Cl)n(C)c1=O	3	-5
CCOc1ccc(S(=O)(=O)NCc2ccc(OC)cc2)c2cccnc12	9	62*
Cn1c(C(=O)O)c(CC(=O)N2CCC(Cc3ccccc3)CC2)c2ccccc21	9	-4
O=[N+]([O-])c1ccc(-c2nnc(CSc3nc(-c4ccccc4)nc4ccc(F)cc34)o2)cc1	7	5
O=c1c(-c2ccco2)[n+]([O-])c2ccccc2n1OCc1ccccc1	12	-7
Cc1ccc(OC(=O)c2ccc(Br)o2)cc1	8	8
O=C(Nc1ccc2nc(-c3ccccn3)[nH]c2c1)C1CCCCC1	3	0
O=C(Nc1ccccc1C(=O)N1CCOCC1)c1ccc(F)cc1	5	47*
O=C(Nc1nc2n(n1)C(c1ccccc1)C=C(c1ccccc1)N2)c1ccco1 (centres undefined)	25	1
CCC1CCCCN1CCNC(=O)CCS(=O)(=O)c1ccc(Br)cc1 (centres undefined)	0	-7
CCCN(CCC)C(C(=O)Nc1cccc(OC)c1)c1ccccc1 (centres undefined)	-18	105*
COc1ccc(C(=O)n2nc(-c3ccccc3)nc2N)cc1OC	62*	1
Cc1ccc(C2=N/C(=C\c3cccs3)C(=O)N2Nc2ccccc2)cc1	14	-6

Screens from PubChem.
